# PubChem BioAssay (Tox21)
# Inconclusive results are not listed. Entries that show only a call come without a potency. More than one record can exist for a structure, and the calls need not agree. Calls of active or inactive are those of the source. Calls come from the whole dose curve.
# Assay: p53 small molecule agonists, cell-based qHTS assay with human liver microsomes: qHTS cell viability counter screen (AID 1963579); note: nearly all actives have a fitted effect of over 45% in size
# Details: p53RE-bla HCT-116 viability, ATP luminescence, 16 h, HLM; series mostly up to 66 µM
# Text: National Center for Advancing Translational Sciences [NCATS]
# Division of Preclinical Innovation [DPI]
# U.S. Environmental Protection Agency [EPA]
# National Institutes of Environmental Health Sciences [NIEHS]
# National Toxicology Program [NTP]
# U.S. Food and Drug Administration [FDA]
# p53, a tumor suppressor protein, is activated following cellular insult, including DNA damage and other cellular stresses. The activation of p53 regulates cell fate by inducing DNA repair, cell cycle arrest, apoptosis, or cellular senescence. The activation of p53, therefore, is a good indicator of DNA damage and other cellular stresses. […] The activation of the reporter gene under culture conditions can be detected by fluorescence intensity. This cell line was used to screen the Tox21 10K compound library in the condition of presence of human liver microsomes and to identify agonists that activate the p53 signaling pathway after in vitro metabolic activation (Ooka et al., Archive of Toxicology 96:1975-1987, 2022).
# Tox21 Assay Protocol Summary:
# The p53RE-bla cells were dispensed at 4,000cells/3ul/well in 1536-well black-clear bottom plates. After the assay plates were incubated at 37 C, 5% CO2 incubator for 5 hours, 23 nL of compounds dissolved in DMSO, positive controls or DMSO only was transferred to the assay plate. Following compound addition, 3 uL of human liver microsomes (XenoTech, Kansas City, KS) at final concentration of 0.5 mg/mL and 1uL of B-Nicotinamide adenine dinucleotide 2'-phosphate (NADPH) at final concentration of 0.5 mg/mL were transferred to the assay plate. The plates were incubated at 37 C for 16 hours. 1 uL of LiveBLAzer detection mixture was added to each well and the plates were incubated at room temperature in the dark for 2 h. Fluorescence intensity at 460 and 530 nm emission and 405 nm excitation were measured by an Envision plate reader. For cell viability readout that measures cytotoxicity, 4 ul/well of CellTiter-Glo reagent was added into the assay plates using a Flying Reagent Dispenser. After 30 min incubation at room temperature, the luminescence intensity in the plates was measured using a ViewLux plate reader.
# Potency is the fitted concentration of half-maximal effect.
Compound,Potency,"activity change, negative = cytotoxicity"
O=S(=O)(O)c1ccccc1O,inactive,–
CCCCOC(=O)C(=O)OCCCC,inactive,–
CCCCCCCCCCCCOCCO,20.4 µM (active) and inactive,–
Cc1ccc(-c2ccccc2C#N)cc1,inactive,–
Clc1nc2ccccc2s1,inactive,–
CC(C)CCCC(C)CCCC(C)CCCCC(C)CCCC(C)CCCC(C)C (stereo not given),inactive,–
C[C@H]1C[C@@H](O)CC(C)(C)C1,inactive,–
CCCCC(CC)COC(=O)CCCCCCCC(=O)OCC(CC)CCCC (stereo not given),inactive,–
CCOC(C)(C)C,inactive,–
CN(C)CCCNCCCN(C)C,inactive,–
CCOc1ccccc1OCC,inactive,–
Cc1ccc(C(=O)C(=O)O)cc1C,inactive,–
CCN(C=O)CC,inactive,–
CCCc1ccc(N)cc1,inactive,–
Cc1ccc(N)cc1[N+](=O)[O-],inactive,–
COC(=O)/C=C(/C)N,inactive,–
Cc1cccc(N(C)C)c1,inactive,–
C=CCOCC(CC)(CO)COCC=C,inactive,–
Cc1ccccc1OCC(O)CO (stereo not given),inactive,–
CC(C)C(=O)OCCOc1ccccc1,inactive,–

Compound,Potency,"activity change, negative = cytotoxicity"
N=c1nc(N2CCCCC2)cc(N)n1O,inactive,–
CCC(=O)OC/C=C(\C)CCC=C(C)C,inactive,–
COc1ccc(N)c(OC)c1,inactive,–
CC(C)(C)c1ccc(O)c(C(C)(C)C)c1,inactive,–
CC(C)(O)C(=O)c1ccc(OCCO)cc1,inactive,–
CCC(=O)CC,inactive,–
Cc1cccc(C)c1NC(=O)CN1CCCCCC1,inactive,–
CC(C)(c1ccc(O)cc1)c1ccc(O)cc1,inactive,–
CCCOC(=O)C(C)O (stereo not given),inactive,–
C/C=C/C(=O)CCCC,inactive,–
CC(C)N=C(N)/N=C(\N)Nc1ccc(Cl)cc1,inactive,–
CC1(C)C(=O)N(Br)C(=O)N1Cl,inactive,–
O=C(Cl)c1ccccc1[N+](=O)[O-],inactive,–
CC(C)=CCCC(C)CCOC(=O)C(C)C (stereo not given),inactive,–
CNCCS(=O)(=O)O,inactive,–
CCOCCC(=O)OCC,inactive,–
CC(C)CCCCOC(=O)c1ccccc1C(=O)OCCCCC(C)C,inactive,–
COC(=O)N[C@H](C(=O)N[C@@H](Cc1ccccc1)[C@@H](O)CN(Cc1ccc(-c2ccccn2)cc1)NC(=O)[C@@H](NC(=O)OC)C(C)(C)C)C(C)(C)C,inactive,–
Cc1ccc(C(C)(C)O)cc1,inactive,–
CCCCCCCCCCCCCCCCI,–,1.61% [at 13.5 µM] (inactive)
